An excerpt weighted towards active compounds, which were near 19% of everything screened.
TDP1 cell noCPT – qHTS for Inhibitors of human tyrosyl-DNA phosphodiesterase 1 (TDP1): qHTS in cells in absence of CPT; DT40 Tdp1-/- hTDP1 cells, no CPT, ATP luminescence, 48 h; Potency, µM (series often up to 46.2 µM), for inactives: top-dose activity change, negative = growth inhibition, actives largely listed as inhibitors; 420,000 tested, 15% active; AID 686978, 2013; further: potency means the concentration at half of the fitted maximal effect; nearly all actives have a fitted effect of over 55% in size
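Stably hTDP1-transfected Tdp1-null chicken DT40 cells were treated with library compounds minus camptothecin and grown for at least 48 hr at 37 °C, after which cellular ATP was quantified by luminescence.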
HT1080 IDH1KD tx – qHTS for induction of synthetic lethality in tumor cells producing 2HG: qHTS for the HT-1080-IDH1KD cell line; HT-1080 IDH1 knockdown viability, ATP luminescence, 48 h; Potency, µM (top dose mostly 46.1 µM), inactives show top-dose activity, negative = toxicity, hits mostly cytotoxic; 360,000 tested, 2% active;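 further: potency means the concentration at half of the fitted maximal effect; 0% = DMSO wells and -100% = cell-free medium wells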
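Using the IDH1-knockdown HT-1080 line run in the same batch and compound series as the NT line, viability after 48 h at 37 °C was determined by CellTiter-Glo luminescence and expressed as % activity.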
IL-1B inflam inh – qHTS for Inhibitors of Inflammasome Signaling: IL-1-beta AlphaLISA Primary Screen | activity change, % at 57.5 µM | 360,000 tested, 4.7% active | THP-1 LPS/ATP IL-1B secretion, AlphaLISA, 16 h; stronger effect = lower value; in the data active means activity change below about -50%; inconclusive means mostly about -30% to -49%
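Secreted IL-1B measured by AlphaLISA bead assay after 16 h compound exposure of THP-1 cells; compounds (final up to 57.5 uM) added 1 h before LPS (250 ng/mL) and ATP (1.25 mM) stimulation; lower signal means less secretion.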
HT1080-NT tox – qHTS for induction of synthetic lethality in tumor cells producing 2HG: qHTS for the HT-1080-NT fibrosarcoma cell line; HT-1080-NT fibrosarcoma viability, CellTiter-Glo ATP luminescence, 48 h; Potency, µM (series often up to 46.1 µM), for inactives: top-dose activity, negative = less viability, actives largely listed as cytotoxic; 360,000 tested, 1.6% active; AID 686970, 2013;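 further: NT is the 2HG producing partner of a matched IDH1 knockdown line; potency means the concentration at half of the fitted maximal effect; 0% = DMSO-treated cells and -100% = media-only wells without cells; nearly all actives have a fitted effect of over 55% in size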
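A 48-hour cytotoxicity screen used HT-1080-NT cells plated 2 hours before compound delivery. ATP-based CellTiter-Glo luminescence measured viability, normalized to DMSO and no-cell controls.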
DT40 TDP1 CPT – qHTS for Inhibitors of human tyrosyl-DNA phosphodiesterase 1 (TDP1): qHTS in cells in presence of CPT; chicken DT40 Tdp1-/-;hTDP1 cells + 20 nM CPT, ATP luminescence, 48 h; 420,000 tested, 12% active; Potency, µM (doses to about 46.2 µM), inactives show at the highest dose activity change, negative = growth inhibition, actives largely listed as inhibitors; AID 686979, 2013; further: potency means the concentration at half of the fitted maximal effect; nearly all actives have a fitted effect of over 55% in size
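Chicken DT40 Tdp1-/- cells complemented with human TDP1, 400 cells/well, exposed to compounds plus 20 nM camptothecin for at least 48 h at 37 C; viability read as ATP content by CellTiter-Glo luminescence.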
Active calls of the source: *; i = inactive; ? = inconclusive; . = no result shown. Unless noted, the call rests on the fitted dose curve; in most records, active means well fitted curve in the direction sought with a large enough effect; inconclusive means small, poorly fitted or top-dose-only effect, or another doubt; inactive means no such curve, though single readings can be large; an effect the other way counts as inactive or inconclusive. Unless noted, on the % scale 0 is the no-effect control and ±100 the full control effect.

SMILES	TDP1 cell noCPT	HT1080 IDH1KD tx	IL-1B inflam inh	HT1080-NT tox	DT40 TDP1 CPT
O=C1/C(=C/c2ccccc2)SC(=S)N1CCCC(=O)N1CCCCC1CCO (stereo not given)	?	-6%	-59*	-10%	?
O=C(NC1CC2CCCC(C1)N2C(=O)Nc1ccc(Cl)c(C(F)(F)F)c1)C1CC1 (stereo not given)	16µM*	-12%	-24	-1%	?
COc1ccc2c(c1)CCCN2S(=O)(=O)c1ccc(Cl)cc1	15µM*	-24%	9	-3%	23µM*
Cc1ccc(C2=N/C(=C\N3CCCCC3)C(=O)O2)cc1	-28%	2%	-63*	3%	-18%
COc1ccc(Cc2noc(CN3CCN(Cc4cccc(Cl)c4)CC3)n2)cc1OC	10µM*	-12%	-5	4%	?
CC(C)CCC1(CCO)C(=O)N=C(N)NC1=O (stereo not given)	-13%	20%	8	8%	0%
CCCC(=O)N1CCCN(c2nc(N)c3cc(OC)c(OC)cc3n2)CC1	-21%	.	.	.	-5%
CC(C)(C)c1ccc(C(=O)N/N=C/c2ccccn2)cc1	5.8µM*	?	161	?	9.2µM*
CCOc1cc(NCc2ccccc2)c2ncn(C(C)C)c2c1	23µM*	-19%	0	-26%	?
C=CCN=C1N[C@@H](c2cccc(C(F)(F)F)c2)C(C(=O)OC)=C(C)N1CC	?	-10%	-25	-10%	?
O=C(c1noc2c1CCCCC2)N1CCN(C(c2ccccc2)c2ccccc2)CC1	21µM*	9%	0	4%	13µM*
CCN(C(=O)COC(=O)c1ccc(-n2c(C)ccc2C)cc1)c1c(N)n(Cc2ccccc2)c(=O)[nH]c1=O	-18%	-9%	?	0%	?
O=C(c1cccnc1)N1N=C(c2cccs2)CC1c1ccc(F)cc1 (stereo not given)	-22%	4%	8	2%	6%
COc1ccc(-c2cc(C(=O)NCCc3ccc(OC)c(OC)c3)c3c(-c4ccc(F)cc4)[nH]nc3n2)cc1	-4%	.	.	.	-10%
Cn1nc(C(=O)N2CCN(S(=O)(=O)/C=C/c3ccccc3)CC2)c2ccccc2c1=O	?	1%	-7	4%	14%
Cc1c(Cl)cccc1NC(=O)N1CCC(CN2CCOCC2)CC1	-12%	.	.	.	-13%
Cn1ncc2c(Nc3ccc(Cl)cc3)ncnc21	?	4%	12	14%	?
CCN(CCCn1c(=S)[nH]c2ccc(N3CCOCC3)cc2c1=O)c1ccccc1	21µM*	?	11	?	12µM*
Cc1cc(C)cc(NC(=O)CSc2nc3c([nH]c4ccccc43)c(=O)n2-c2ccc(F)cc2)c1	21µM*	.	.	.	8.2µM*
COc1cc(C2c3cc4c(cc3CC3COC(=O)N32)OCO4)cc(OC)c1OC (stereo not given)	0.92µM*	1µM*	2	1.3µM*	0.82µM*
O=C(NC1CCCCC1)N1CCNCC1	-11%	11%	2	8%	8%
COc1ccc(NC(=O)/C(C#N)=C\c2ccc(-c3cccc(C(=O)O)c3C)o2)cc1	4.6µM*	-20%	-18	-19%	?
CCS(=O)(=O)Nc1ccc(C2=NN(C(=O)c3ccco3)C(c3cccs3)C2)cc1 (stereo not given)	?	-14%	i	-17%	?
CCOC(=O)c1c(C)[nH]c(C2=NNC(=NC3CC3)SC2)c1C	?	-11%	-50*	-2%	?
NNc1nc(-c2ccccc2)c2cc(Br)ccc2n1	-2%	?	-10	-19%	?
COc1ccc2c(c1)C=C(CN1CCN(C3CCCC3)C(CCO)C1)CO2 (stereo not given)	-13%	-9%	-11	-23%	-8%
CC(C)(C)NC(=O)C(c1ccncc1)n1c(-c2ccc(C(F)(F)F)cc2)nc2ccccc21 (stereo not given)	?	21µM*	-16	?	?

Screening data: PubChem, National Center for Advancing Translational Sciences (NCATS)
